# Test results: PubChem BioAssay (NCATS)
# Inconclusive results are not listed. A call without a number means that no potency is given here. Calls of active or inactive are those of the source. Unless noted, the call rests on the fitted dose curve.
# Experiments:
# [1] = P-glycoprotein substrates identified in KB-8-5-11 adenocarcinoma cell line, qHTS therapeutic library screen (AID 1346987; active means well fitted curve in the direction sought with a large enough effect; an effect the other way counts as inactive or inconclusive; further: potency means the concentration at half of the fitted maximal effect; nearly all actives have a fitted effect of over 65% in size)
# Method in brief: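 KB-8-5-11: colchicine-selected sub-line of KB-3-1 over-expressing P-gp; assay medium lacked colchicine. 72 h drug exposure at 37 degree C, CellTiter-Glo.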
# [2] = system: Zika virus NS2B-NS3 protease (unlinked complex); assay: Primary screen GU Rhodamine qHTS for Zika virus inhibitors: Unlinked NS2B-NS3 protease assay (AID 1347159; active means well fitted curve in the direction sought with a large enough effect; an effect the other way counts as inactive or inconclusive; further: nearly all actives have a fitted effect of over 60% in size)
# Method in brief: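 Noncovalent NS2B hydrophilic domain–NS3 protease domain complex (25 nM) preincubated 15 min at room temperature with compounds (up to 114 microM) in 10 mM Tris-HCl pH 8.0, 0.01% Tween 20; 1.5 microM Rhodamine110 substrate added, fluorescence change over 15 min fitted to Hill equation.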
# [3] = system: Zika virus NS2B-NS3 protease (linked construct); assay: Primary screen NINDS Rhodamine qHTS for Zika virus inhibitors (AID 1347160; active means well fitted curve in the direction sought with a large enough effect; an effect the other way counts as inactive or inconclusive; further: nearly all actives have a fitted effect of over 55% in size)
# Method in brief: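 Purified linked NS2B-NS3 protease (NS2B hydrophilic domain joined to NS3 protease by flexible linker), 25 nM in 10 mM Tris-HCl pH 8.0, 0.01% Tween 20. Compounds titrated, 15 min preincubation at room temperature; 1.5 microM Rhodamine110 substrate, FITC fluorescence change over 15 min.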
# [4] = target: Calcium and integrin-binding protein 1 (Homo sapiens) (UniProt Q99828); assay: Primary qHTS for Identification of Calcium Integrin Binding Protein 1 (CIB1) Competitor (AID 1508620; active means well fitted curve in the direction sought with a large enough effect; an effect the other way counts as inactive or inconclusive;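 further: GST tagged CIB1 binding a fluorescein labelled alphaIIb integrin peptide tracer; top concentration of the series differs between compounds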)
# Method in brief: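 Fluorescence polarization competition: CIB1-GST (1 uM final) preincubated with compound 15 min at room temperature, then FITC-labeled alphaIIb peptide (100 nM final) added for another 15 min. Polarization read at Ex 480/Em 540.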
# [5] = Primary qHTS for inhibitors of nuclear receptor binding SET domain protein 2 (NSD2) in an isogenic RCH-ACV NSD2 p.E1099K mutant (9B) (AID 1645876; active means well fitted curve in the direction sought with a large enough effect; an effect the other way counts as inactive or inconclusive; further: potency means the concentration at half of the fitted maximal effect; nearly all actives have a fitted effect of over 70% in size)
# [6] = target: Glutathione peroxidase 1 (Homo sapiens) (UniProt P07203); assay: Primary qHTS Assay for Inhibitors of Recombinant Selenoprotein Glutathione Peroxidase 1 (GPX1) (AID 1845191; active means well fitted curve in the direction sought with a large enough effect; an effect the other way counts as inactive or inconclusive; further: nearly all actives have a fitted effect of over 65% in size)
# Method in brief: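 Recombinant GPX1 (10 nM final) was preincubated with compound for 30 min at room temperature, then reacted with 1 mM GSH, 0.5 mM CHP, 0.5 mM NADPH and 100 nM glutathione reductase; NADPH fluorescence (340/450 nm) was read at 0 and 15 min.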
# [7] = target: Phospholipid hydroperoxide glutathione peroxidase GPX4 (Homo sapiens) (UniProt P36969); assay: Primary qHTS Assay for Inhibitors of Recombinant Selenoprotein Glutathione Peroxidase 4 (GPX4) (AID 1845192; active means well fitted curve in the direction sought with a large enough effect; an effect the other way counts as inactive or inconclusive; further: nearly all actives have a fitted effect of over 65% in size)
# Method in brief: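 GR-coupled readout: 100 nM GR, 1 mM GSH, 0.5 mM NADPH; NADPH fluorescence (ex 340/em 450 nm) read at t=0 and after 15 min RT. GPX4 200 nM, preincubated 30 min with compound; substrate 0.5 mM CHP.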
# [8] = target: Luciferin 4-monooxygenase (Photinus pyralis) (UniProt P08659); assay: Primary firefly luciferase (FLuc) qHTS assay for identification of artifact compounds. (AID 1845220; active means well fitted curve in the direction sought with a large enough effect; an effect the other way counts as inactive or inconclusive; further: nearly all actives have a fitted effect of over 60% in size); details: outcome: dose series up to 54.1 µM unless noted
# Method in brief: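 qHTS, 15 min compound preincubation with substrate (10 uM luciferin, 10 uM ATP) at RT, then 10 nM FLuc; 5 min; luminescence; % inhibition vs no-enzyme/DMSO controls, 4-parameter Hill fit.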
# [9] = system: Nanoluciferase (engineered Oplophorus gracilirostris luciferase); assay: Primary Nanoluciferase (NLuc) qHTS assay for identification of artifact compounds. (AID 1845222; active means well fitted curve in the direction sought with a large enough effect; an effect the other way counts as inactive or inconclusive)
# Method in brief: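 Luminescence read-out of secreted NLuc in S16 cell conditioned medium (1:55); compounds tested with 15 min RT preincubation, then Nano-Glo substrate 1:100, 5 min. % inhibition vs no-enzyme and DMSO controls, 4-parameter Hill fit.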
# [10] = Primary redox qHTS assay for identification of artifact compounds. (AID 1845223; active means well fitted curve in the direction sought with a large enough effect; an effect the other way counts as inactive or inconclusive)
# Method in brief: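 Amplex Red (25 uM) and HRP (250 mU/mL) in HBSS, with compounds for 15 min, then 250 uM DTT for 30 min, room temperature, dark. Fluorescence 525/598 nm read; normalized to DMSO and 10 uM DA3003; Hill fit.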
# JEG-3 = assay: Primary qHTS to identify gynecologic anti-cancer compounds using libraries of approved drugs and bioactive compounds (AID 1345084; active means well fitted curve in the direction sought with a large enough effect; an effect the other way counts as inactive or inconclusive; further: potency means the concentration at half of the fitted maximal effect; nearly all actives have a fitted effect of over 55% in size); details: Gynecologic cancer cell panel viability, ATPlite luminescence, 48 h; series mostly up to 57.5 µM
# Method in brief: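 Cells, 1,000 per well, plated 16 h, then exposed 48 h at 37 C to compounds. Viability by ATPlite luminescence after 15 min at room temperature.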
# [11] = qHTS for Inhibitors of the Functional Ribonucleoprotein Complex (vRNP) of Lymphocytic Choriomeningitis Arenaviruses (LCMV): Viability assay - alamar blue signal for LCMV Primary Screen (AID 1347085; calls by dose curve; tested in HEK293 reporter line; further: nearly all actives have a fitted effect of over 80% in size; further: potency means the concentration at half of the fitted maximal effect)
# [12] = qHTS profiling of the MIPE4 collection as inhibitors of Plasmodium falciparum (3D7) proliferation (AID 743344; call rule not given here); details: P. falciparum 3D7 in erythrocytes, SYBR Green DNA fluorescence, 72 h; at 28.5 µM (top of the series) unless noted
# Method in brief: (§1)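 Erythrocytes infected with P. falciparum (0.3% parasitemia, 2.5% hematocrit) incubated with compounds 72 h at 37 C, 5% CO2. Lysis with saponin/Triton buffer containing SYBR Green I, overnight at room temperature in the dark; DNA fluorescence (485/535 nm) normalised to 0.29 uM artemisinin and DMSO.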
# [13] = qHTS profiling of the MIPE4 collection as inhibitors of Plasmodium falciparum (DD2) proliferation (AID 743345; call rule not given here); details: P. falciparum Dd2 in erythrocytes, SYBR Green DNA, 72 h; at 28.5 µM (top of the series) unless noted
# Method in brief: as §1
# [14] = qHTS profiling of the MIPE4 collection as inhibitors of Plasmodium falciparum (HB3) proliferation (AID 743347; call rule not given here); details: P. falciparum HB3 in erythrocytes, SYBR Green DNA, 72 h; at 28.5 µM (top of the series) unless noted
# Method in brief: as §1
# [15] = qHTS for Inhibitors of the Functional Ribonucleoprotein Complex (vRNP) of Lassa (LASV) Arenavirus: LASV Primary Screen - GLuc reporter signal (AID 1347082; calls by dose curve; tested in HEK293 reporter line; further: nearly all actives have a fitted effect of over 60% in size; further: potency means the concentration at half of the fitted maximal effect)
# [16] = qHTS for Inhibitors of the Functional Ribonucleoprotein Complex (vRNP) of Lassa (LASV) Arenavirus: Viability assay - alamar blue signal for LASV Primary Screen (AID 1347083; calls by dose curve; tested in HEK293 reporter line; further: nearly all actives have a fitted effect of over 80% in size; further: potency means the concentration at half of the fitted maximal effect)
# [17] = target: Nucleoprotein (Lymphocytic choriomeningitis virus (strain Armstrong)) (UniProt P09992); assay: qHTS for Inhibitors of the Functional Ribonucleoprotein Complex (vRNP) of Lymphocytic Choriomeningitis Arenaviruses (LCMV): LCMV Primary Screen - GLuc reporter signal (AID 1347086); further: nearly all actives have a fitted effect of over 70% in size; further: potency means the concentration at half of the fitted maximal effect
# [18] = Primary qHTS for inhibitors of SARS-S pseudo-typed particle cell entry (AID 1479145); further: nearly all actives have a fitted effect of over 45% in size
# [19] = Primary qHTS for Huh7 cytotoxicity: counterscreen for inhibitors of MERS-S pseudotyped particle cell entry (AID 1479147); details: outcome: dose series up to 57.1 µM unless noted
# [20] = Primary qHTS for inhibitors of MERS-S pseudo-typed particle cell entry (AID 1479149); further: nearly all actives have a fitted effect of over 60% in size
# [21] = Primary qHTS for Vero E6 cytotoxicity: counterscreen for inhibitors of SARS-S pseudo-typed particle cell entry (AID 1479150); details: outcome: dose series up to 57.1 µM unless noted
# [22] = Cytotoxicity counterscreen for inhibitors of SARS-CoV-2 cell entry (AID 1645845); further: nearly all actives have a fitted effect of over 50% in size
# Method in brief: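 Expi293F/hACE2 cells seeded overnight; cpd pin-transferred in DMSO, 1 h preincubation, + media, 48 h 37 C 5% CO2; ATPLite 1step luminescence; normalized to cells and no cells.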
# [23] = Primary qHTS to identify inhibitors of SARS-CoV-2 cell entry (AID 1645846); details: activity change, negative = inhibition: at 57.1 µM (top of the series) unless noted; further: nearly all actives have a fitted effect of over 45% in size; further: potency means the concentration at half of the fitted maximal effect
# Method in brief: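 Luminescence readout (Bright-Glo luciferase) 48 h after pseudoparticle addition. HEK293-ACE2 cells, 1500/well; compound pre-incubation 1 h; Normalized to spike PP and bald PP.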
# CRL-7250 = normal cell line; assay: qHTS assay to identify novel small-molecules to repurpose for Merkel cell carcinoma treatment (AID 1296009; active means well fitted curve in the direction sought with a large enough effect; an effect the other way counts as inactive or inconclusive; further: nearly all actives have a fitted effect of over 60% in size); details: MCC and control cell lines, CellTiter-Glo viability, 72 h; series mostly up to 92 µM
# Method in brief: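 Cells exposed to NPC (8-point) and MIPE (11-point) compound dilutions for 72 hr at 37 degree celsius; viability read by CellTiter-Glo luminescence, normalized to no-cell and DMSO in-plate controls.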
# [24] = Confirmatory qHTS for activators (rescue) of SARS-CoV-2 Cytopathic Effect (CPE) (AID 1508606); further: nearly all actives have a fitted effect of over 70% in size
# [25] = VSVG counterscreen qHTS to identify inhibitors of SARS-CoV-2 cell entry (AID 1645847); further: potency means the concentration at half of the fitted maximal effect; nearly all actives have a fitted effect of over 65% in size
# Method in brief: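 HEK293-ACE2 cells (Expi293F stably expressing human ACE2) were pretreated with compound for 1 h at 37 °C, then infected with MLV-based VSV-G pseudotyped particles for 48 h. Luciferase luminescence was normalized to VSV-G PP and bald PP wells.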
# Sequence of Nucleoprotein (Lymphocytic choriomeningitis virus (strain Armstrong)) (P09992 whole entry, looked up): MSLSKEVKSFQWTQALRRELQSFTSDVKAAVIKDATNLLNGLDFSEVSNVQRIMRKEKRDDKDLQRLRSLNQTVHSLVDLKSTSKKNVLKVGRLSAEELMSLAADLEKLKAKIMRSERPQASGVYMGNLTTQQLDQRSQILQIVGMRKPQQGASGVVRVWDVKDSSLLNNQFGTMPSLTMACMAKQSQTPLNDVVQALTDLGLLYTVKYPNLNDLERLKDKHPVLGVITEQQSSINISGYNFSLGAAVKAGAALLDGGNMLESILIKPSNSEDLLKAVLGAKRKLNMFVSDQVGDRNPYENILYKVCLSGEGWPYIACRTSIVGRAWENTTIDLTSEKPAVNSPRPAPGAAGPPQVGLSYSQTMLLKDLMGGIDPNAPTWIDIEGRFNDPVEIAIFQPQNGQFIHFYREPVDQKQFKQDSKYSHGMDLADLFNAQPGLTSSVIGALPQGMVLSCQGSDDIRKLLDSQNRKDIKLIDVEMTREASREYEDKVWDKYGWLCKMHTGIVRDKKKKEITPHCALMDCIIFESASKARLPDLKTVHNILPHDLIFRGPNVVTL
# Sequence of Glutathione peroxidase 1 (Homo sapiens) (P07203 whole entry, looked up): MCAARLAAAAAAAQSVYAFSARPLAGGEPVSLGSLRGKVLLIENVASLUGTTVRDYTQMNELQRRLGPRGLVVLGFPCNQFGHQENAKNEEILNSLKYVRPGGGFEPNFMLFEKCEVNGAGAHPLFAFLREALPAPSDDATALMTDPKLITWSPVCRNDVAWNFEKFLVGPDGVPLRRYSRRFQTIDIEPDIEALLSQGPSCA
# Sequence of Phospholipid hydroperoxide glutathione peroxidase GPX4 (Homo sapiens) (P36969 whole entry, looked up): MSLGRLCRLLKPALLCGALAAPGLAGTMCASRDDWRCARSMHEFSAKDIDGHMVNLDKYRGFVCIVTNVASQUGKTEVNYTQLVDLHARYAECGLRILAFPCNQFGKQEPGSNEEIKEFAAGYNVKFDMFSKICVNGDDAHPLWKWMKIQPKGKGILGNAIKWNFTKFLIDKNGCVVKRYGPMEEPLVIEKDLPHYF
# Sequence of Calcium and integrin-binding protein 1 (Homo sapiens) (Q99828 whole entry, looked up): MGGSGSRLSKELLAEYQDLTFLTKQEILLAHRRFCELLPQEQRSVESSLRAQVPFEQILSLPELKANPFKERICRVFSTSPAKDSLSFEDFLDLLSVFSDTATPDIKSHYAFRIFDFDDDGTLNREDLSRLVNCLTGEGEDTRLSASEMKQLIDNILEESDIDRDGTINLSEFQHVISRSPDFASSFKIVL
smiles,measurement,setting,value
Fc1cc(F)c2c(c1)[C@H]1C=CC[C@H]1C(c1cccnc1)N2 (some centres undefined),Potency,[1],4.61 µM (active)
same,Potency,[2],inactive
same,Potency,[3],inactive
same,Potency,[4],inactive
same,Potency,[5],6.49 µM (active)
same,Potency,[6],inactive
same,Potency,[7],inactive
same,outcome,[8],inactive
same,Potency,[9],inactive
same,Potency,[10],inactive
same,Potency,JEG-3,25.1 µM (active)
COC(=O)N[C@H](C(=O)N1CCC[C@@H]1c1ncc(-c2ccc(-c3ccc(-c4cnc([C@@H]5CCCN5C(=O)[C@@H](NC(=O)OC)C(C)C)[nH]4)cc3)cc2)[nH]1)C(C)C,Potency,[11],inactive
CN1c2cc(O)c(N=NC(N)=O)cc2CC1S(=O)(=O)O (centres undefined),"parasite growth, % of DMSO control",[12],37.8%
same,"parasite growth remaining, % of DMSO control (lower = more inhibition)",[13],64.1%
same,"growth, % of control",[14],54.6%
same,Potency,[15],inactive
same,Potency,[16],inactive
same,Potency,[11],inactive
same,Potency,[17],inactive
same,Potency,[18],inactive
same,outcome,[19],inactive
same,Potency,[20],inactive
same,outcome,[21],inactive
same,Potency,[22],inactive
same,"activity change, negative = inhibition",[23],4.67%
same,Potency,CRL-7250,inactive
CCc1nc(-c2cccc(C)c2)c(-c2ccnc(NC(=O)c3ccccc3)c2)s1,Potency,[15],inactive
same,Potency,[16],inactive
same,Potency,[11],inactive
same,Potency,[17],inactive
same,Potency,[24],inactive
same,Potency,[22],inactive
same,Potency,[23],25.1 µM (active)
same,Potency,CRL-7250,inactive
O=C(CN1C(=O)C2(CCCC2)NC[C@H]1c1cc(F)cc(F)c1)Nc1ccc2c(c1)C[C@@]1(C2)C(=O)Nc2ncccc21,Potency,[15],inactive
same,Potency,[16],inactive
same,Potency,[11],inactive
same,Potency,[17],inactive
same,Potency,[22],inactive
same,"activity change, negative = inhibition",[23],-13.1%
same,Potency,CRL-7250,inactive
C[C@@H]1CCO[C@H]2Cn3cc(C(=O)NCc4ccc(F)cc4F)c(=O)c(O)c3C(=O)N12,Potency,[15],inactive
same,Potency,[16],inactive
same,Potency,[11],inactive
same,Potency,[17],inactive
same,Potency,[18],inactive
same,outcome,[19],inactive
same,Potency,[20],inactive
same,outcome,[21],inactive
same,Potency,[22],inactive
same,"activity change, negative = inhibition",[23],-84%
same,Potency,[25],0.0076 µM (active)
same,Potency,CRL-7250,inactive
CC1CNc2c(cccc2S(=O)(=O)N[C@@H](CCCN=C(N)N)C(=O)N2CC[C@@H](C)C[C@@H]2C(=O)O)C1 (some centres undefined),Potency,[15],inactive
same,Potency,[16],inactive
same,Potency,[11],inactive
same,Potency,[17],inactive
same,Potency,[22],inactive
same,"activity change, negative = inhibition",[23],-11.7%
same,Potency,CRL-7250,inactive
CN1C(C(=O)Nc2ccccn2)=C(O)c2sc(Cl)cc2S1(=O)=O,Potency,[15],24.3 µM (active)
same,Potency,[16],15.3 µM (active)
same,Potency,[11],24.3 µM (active)
same,Potency,[17],15.3 µM (active)
same,Potency,[18],inactive
same,outcome,[19],inactive
same,Potency,[20],inactive
same,outcome,[21],inactive
same,Potency,[22],inactive
same,Potency,CRL-7250,inactive
O=C(O)CCCc1c[nH]c2ccccc12,Potency,[15],inactive
same,Potency,[16],inactive
same,Potency,[11],inactive
same,Potency,[17],inactive
same,Potency,[22],inactive
same,"activity change, negative = inhibition",[23],0.874%
same,Potency,CRL-7250,inactive
O=C(NC1CCOCC1)c1ccc(-c2cc(-c3cn[nH]c3-c3ccccn3)ccn2)cc1,Potency,[15],inactive
same,Potency,[16],inactive
same,Potency,[11],inactive
same,Potency,[17],inactive
same,Potency,[22],inactive
same,"activity change, negative = inhibition",[23],-3.94%
same,Potency,CRL-7250,inactive
